The values below come from PubChem BioAssay AID1779 (Sanford-Burnham Center for Chemical Genomics, 2009).

In all, about 290,000 compounds went through this assay and about 160 (0.055%) were called active. No stated cut-off is given here; in the data, active means inhibition above about 50%; inactive means the rest. This excerpt belongs to a sample that is enriched for actives.

The target in the test is Tyrosine-protein phosphatase non-receptor type 22 (Homo sapiens) (UniProt Q9Y2R2). In words: inhibitors of LYP phosphatase, biochemical, fluorescence intensity, uHTS (AID 1779).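 Further: plate controls were vehicle with enzyme for no effect and no enzyme for full effect.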 As to conditions: recombinant LYP phosphatase, at 11.5 µM, stronger effect = higher value.
Chain of Tyrosine-protein phosphatase non-receptor type 22 (Homo sapiens) (Q9Y2R2 whole entry, looked up): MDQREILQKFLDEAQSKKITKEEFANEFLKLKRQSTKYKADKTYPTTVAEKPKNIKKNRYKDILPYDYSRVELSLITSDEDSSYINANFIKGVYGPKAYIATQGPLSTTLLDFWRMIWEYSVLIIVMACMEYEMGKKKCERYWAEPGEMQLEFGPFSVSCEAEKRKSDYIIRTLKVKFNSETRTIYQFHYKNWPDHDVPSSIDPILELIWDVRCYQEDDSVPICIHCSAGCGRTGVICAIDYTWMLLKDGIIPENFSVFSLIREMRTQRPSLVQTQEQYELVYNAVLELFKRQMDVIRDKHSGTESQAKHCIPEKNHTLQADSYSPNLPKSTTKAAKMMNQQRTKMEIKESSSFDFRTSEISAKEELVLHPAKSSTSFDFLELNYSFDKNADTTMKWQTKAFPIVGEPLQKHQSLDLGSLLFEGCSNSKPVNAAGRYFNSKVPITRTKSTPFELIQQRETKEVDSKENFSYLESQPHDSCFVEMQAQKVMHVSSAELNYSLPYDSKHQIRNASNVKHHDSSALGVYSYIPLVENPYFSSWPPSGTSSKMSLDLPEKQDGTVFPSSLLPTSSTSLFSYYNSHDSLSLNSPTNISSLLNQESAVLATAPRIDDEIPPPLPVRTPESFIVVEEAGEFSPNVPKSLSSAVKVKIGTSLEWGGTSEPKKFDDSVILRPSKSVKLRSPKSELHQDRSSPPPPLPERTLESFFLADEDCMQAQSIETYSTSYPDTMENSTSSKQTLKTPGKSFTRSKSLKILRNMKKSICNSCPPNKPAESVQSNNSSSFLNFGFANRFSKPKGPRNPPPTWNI
For `CNc1nc(N)nc(-c2cc(Cl)ccc2OC)n1`, the inhibition is -4% (inactive).

For the compound `O=C(Nc1nccs1)c1ccc(S(=O)(=O)NCc2cccs2)cc1`, the inhibition is 84.4% (active). With `CCC(=O)N1CCc2nc(-c3ccccc3)sc2C1`, the inhibition was -5.1% (inactive). Turning to `CCNS(=O)(=O)c1cc(S(C)(=O)=O)ccc1Cl`, the inhibition was 85.1% (active). Consider `COc1ccc(S(=O)(=O)Nc2nccs2)cc1OC`, for which the inhibition is -10.2% (inactive). To `N#CC(C(=O)NC1CCCCC1)=C1CCCCC1` belongs 62.7% (active); to `O=C(O)c1ccc(-n2cccc2/C=C2/NC(=O)N(c3cccc(Cl)c3)C2=O)cc1`, 6.2% (inactive). For `CCN(CC)S(=O)(=O)c1ccc(N2CCOCC2)c(NC(=O)Cc2cccc3ccccc23)c1`, the inhibition is -0.8% (inactive).

As for `CCCS(=O)(=O)N1CCc2ccc(NC(=O)C3CCCO3)cc2C1` (centres undefined), the inhibition is -11.2% (inactive). With `COc1ccc(N2CCN(CCOc3ccc4c(C)cc(=O)oc4c3)CC2)cc1`, the inhibition was 67.7% (active). Under `NS(=O)(=O)c1ccc(NC(=O)C2C3C=CC(C3)C2C(=O)O)cc1` (centres undefined) stands -7.2% (inactive); under `CCNc1nc(N)nc(-c2cc(Cl)ccc2OC)n1`, -2.6% (inactive). Take `CSc1nc(-c2ccccc2)nn1C(=O)c1ccco1`: the inhibition was -3% (inactive). To `COC(=O)C1CCN(CCCOc2ccc(CN3CCN(c4ccc([N+](=O)[O-])cc4)CC3)cc2)CC1` belongs -8% (inactive); to `COc1cc(/C=C2/NC(=O)NC2=O)cc(Br)c1OCc1ccc(C(=O)O)cc1`, 26.8% (inactive).

For `Cc1cc(Cl)ccc1OCc1n[nH]c(=S)n1C1CCCCC1`, the inhibition was 4% (inactive). Under `CCn1cc(CNC(=O)c2cccc([N+](=O)[O-])c2)cn1` stands -11.2% (inactive); under `COc1cc(SC#N)ccc1N=Cc1c(C)[nH]n(-c2ccc(C)c(C)c2)c1=O`, -5.7% (inactive). To `CCc1nc(CNC(=O)c2cc(OC)c(OC)c(OC)c2)no1` belongs -4.2% (inactive); to `Cc1ccc(OCC(=O)N/N=C\c2ccco2)c(C)c1`, 51.3% (active). Under `Cc1nc(-c2ccc(S(=O)(=O)N3CCN(CCc4ccccc4)CC3)s2)cs1` stands -0.7% (inactive); under `COc1cc2c(cc1OC)C(C(=O)N1CCCC1)C(c1ccccc1F)N(C)C2=O` (centres undefined), -2.7% (inactive); under `O=C1C2C(C(=O)N1/N=C/c1cccc([N+](=O)[O-])c1)C1C=CC2C12CC2` (centres undefined), 51.6% (active). Consider `CCC(=O)NC(=S)Nc1ccc(NC(=O)COc2ccccc2)cc1`, for which the inhibition was -2.2% (inactive). To `NC(=O)c1nn(-c2ccccc2)nc1NC(=O)CSc1nnnn1-c1ccc(Cl)cc1` belongs 5.7% (inactive); to `CCCc1cc(-c2n[nH]c(=S)n2CC(C)C)cs1`, 58.3% (active). To `Cn1c(N)c(C(=O)COC(=O)CCc2ccccc2)c(=O)n(C)c1=O` belongs -4.8% (inactive). Under `CC(=O)NNc1ncnc2c1cnn2-c1ccccc1` stands 1.3% (inactive); under `COc1ccc(CNC(=O)Cc2ccc(NC(=O)C3=C(C)OCCS3)cc2)cc1`, -1.9% (inactive); under `CCC(C)NCCOCCOc1ccc(Cl)c(C)c1C` (centres undefined), 76.9% (active).

Turning to `Cc1nn(Cc2cccc(C(=O)NCC(C)C)c2)c(C)c1Br`, the inhibition was -3.3% (inactive). Consider `Cc1nc2c(c(=O)n1Cc1ccccc1Cl)c1nc3ccccc3nc1n2Cc1ccco1`, for which the inhibition is -4.4% (inactive). In the case of `O=C(N/N=C/c1ccccn1)c1ccc(Cl)c(Cl)c1`, the inhibition was 72% (active).

On to `CC(C)CCNC(=O)c1ccc2c(Cl)c3c(nc2c1)CCC3`, for which the inhibition is 85.9% (active).

Turning to `Cn1c(SCC(=O)N2CCN(c3ccccc3)CC2)nnc1-c1cc2ccccc2o1`, the inhibition was 79.7% (active). On to `O=C(COc1ccc(/C=N/NC(=O)c2ccncc2)cc1)Nc1cccc([N+](=O)[O-])c1`, for which the inhibition was -3.3% (inactive). Under `COc1cccc(/C=N/NC(=O)c2cc3cc([N+](=O)[O-])ccc3s2)c1O` stands 73.6% (active); under `CN1CCN(C(=O)c2cc3cc(F)ccc3[nH]2)CC1`, -9.9% (inactive); under `CC(C)(C)c1nc(S(=O)(=O)c2ccc(Cl)cc2)c(N2CCOCC2)o1`, -10.6% (inactive). Regarding `c1cc(-n2nnc3cnccc32)ccn1`, the inhibition is -4.3% (inactive). Turning to `Cc1ccc(CNC(=O)CN2CCN(c3ccc(F)cc3)CC2)cc1`, the inhibition is 1.2% (inactive).

In the case of `C=CCSc1nc2sc(-c3ccccc3)cc2c(=O)n1N`, the inhibition is -7.2% (inactive). Consider `O=C(NC(=S)Nc1ccc(CN2CCOCC2)cc1)c1ccc(-c2ccc(Br)cc2)o1`, for which the inhibition was -14.4% (inactive). To `CCn1cc(Br)c(C(=O)NC(=S)Nc2ccc(C(=O)OC)cc2)n1` belongs 65.2% (active); to `O=S(=O)(CCCc1ccccc1)c1ncn[nH]1`, -3% (inactive); to `Cn1nc(C(C)(C)C)cc1NC(=O)Nc1ccc(Cl)cc1`, 0% (inactive). Under `OCCC1CN(Cc2cccn2-c2ncccn2)CCN1C1CCCC1` (centres undefined) stands -9.8% (inactive); under `COc1cccc(C2C(C(=O)c3cc4ccccc4o3)=C(O)C(=O)N2c2cc(C)on2)c1` (centres undefined), -8% (inactive).

With `CCOC(=O)NC(=O)C(=CNc1cccc(C)c1)C(=O)NC(=O)OCC`, the inhibition is -4.7% (inactive). To `O=[N+]([O-])c1cc(Cl)cc(/C=N/n2cnnc2)c1O` belongs 3.8% (inactive). Under `N#Cc1ccc(N/N=C/c2cn(-c3ccccc3)nc2-c2ccccc2)c([N+](=O)[O-])c1` stands -1.1% (inactive). For the compound `Clc1ccc2nc(-c3ccc(Br)s3)cn2c1`, the inhibition is -4.3% (inactive). With `Cc1cc(/C=N/n2cnnc2)c(O)c([N+](=O)[O-])c1`, the inhibition is -3.1% (inactive). Consider `CC(C)(C)c1ccc(C2(C)NC(=O)N(CC(=O)NCc3cccs3)C2=O)cc1` (centres undefined), for which the inhibition was -8.4% (inactive). Take `O=C(OC1CCCCC1)c1ccc2c(c1)C1C=CCC1C(C(=O)O)N2` (centres undefined): the inhibition was 64% (active). Under `COC(=O)c1ccc(CSc2nc(-c3ccccc3)cs2)o1` stands -2.6% (inactive); under `Cc1cccc(NC(=O)CN2C(=O)/C(=C3\SC(=S)N(CC4CCCO4)C3=O)c3ccccc32)c1` (centres undefined), -7.3% (inactive). Under `Cc1cccc(NC(=O)Nc2cccc(C)n2)n1` stands -5.9% (inactive). Turning to `Cc1nnc(C)n1/N=C/c1ccccc1`, the inhibition was -11% (inactive). For `COc1ccc(C2C(C(=O)N3CCCC3)c3cc(OC)c(OC)cc3C(=O)N2C)cc1OC` (centres undefined), the inhibition is -1.1% (inactive). Take `CCOC(=O)N1CCN(S(=O)(=O)c2cc(Br)cc3c2N(C(C)=O)C(C)C3)CC1` (centres undefined): the inhibition was 3% (inactive). Under `COCCCNc1nc2c(-c3ccc(C)cc3)nnn2c2ccccc12` stands -6.1% (inactive). Regarding `COCCN(C(=O)COC(=O)c1cccc2ccccc12)c1c(N)n(Cc2ccccc2)c(=O)[nH]c1=O`, the inhibition is -10.3% (inactive).

Turning to `Cn1c(SCC(=O)N2CCN(c3ccccc3)CC2)nnc1-c1ccco1`, the inhibition is -8.2% (inactive).

What is called inhibition is the change of the read-out against control, counted positive when it falls.
